The text below walks through data of PubChem BioAssay (EPA / NIEHS).

Results filed as inconclusive are left out. Active and inactive are the calls of the source. Rule for the calls, unless noted: active = hit-call score of the fitted dose curve at least 0.9, where 1 is the maximum; inactive = score below 0.9.

The nature of one test: CCTE_Harrill_HTTr_Viability_MCF7: CCTE's 6-hour Cell Viability Assessment for the High-Throughput Transcriptomics (HTTr) Platform, in MCF-7 cells cultured in DMEM + 10% fetal bovine serum, Harrill Lab (AID 2284010). The gist of the method: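 MCF-7 cells in DMEM + 10% FBS, 384-well, exposed 6 h to an eight-point dilution series. Membrane integrity scored by high-content imaging of propidium iodide exclusion; bidirectional fit versus DMSO.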
On to `Cc1ccncc1`, for which the outcome was inactive.
Same read-out and setting: then `C1COCO1`, with “inactive”; and `O=C1OCc2ccccc21`, with “inactive”; and `CCCO`, with “inactive”.
Regarding `C=C(C)C(N)=O`, the outcome was inactive.
With `CCCCCC(=O)O[C@]1(C(C)=O)CC[C@H]2[C@@H]3CCC4=CC(=O)CC[C@]4(C)[C@H]3CC[C@@]21C`, the result was inactive.
Still for that read-out and setting: under `CC(O)CN` (configuration not stated) stands “inactive”; under `O=C1CCCCCCCCCCCC(=O)OCCO1`, “inactive”.
Regarding `COC(=O)C(C)Oc1ccc(Oc2ncc(C(F)(F)F)cc2Cl)cc1` (configuration not stated), the result was inactive.
`CC1=CCC(=C(C)C)CC1`: the outcome was inactive.
As for `COC(=O)c1ccc(C(=O)OC)cc1`, the outcome was inactive.
Regarding `Cc1cccc(C)c1`, the outcome was inactive.
As for `CN(C)CCC=C1c2ccccc2CCc2ccccc21`, the outcome was inactive.
Take `CCOC(=O)COC(=O)c1ccccc1C(=O)OCC`: the outcome was inactive.
With `NC(=O)c1cnccn1`, the outcome was inactive.
As for `CC(C)Cc1ccc(C(C)C(=O)O)cc1` (configuration not stated), the outcome was inactive.
The same measure, in the same setting: under `Cc1cc(O)c2c(c1)C(=O)c1cc(O)cc(O)c1C2=O` stands “inactive”; under `CC(=O)CCc1ccc(O)cc1`, “inactive”.
On the same count and under the same terms, under `CCCCCCCCCO` stands “inactive”; under `CC(=O)CCC(=O)O`, “inactive”; under `CCCCCC1CCC(=O)O1` (configuration not stated), “inactive”.
On the same count and under the same terms, under `OCC=Cc1ccccc1` stands “inactive”; under `CCCCCCCCCCCCCC(=O)OCC`, “inactive”.
With `C=CC(C)CCCC(C)(C)O` (configuration not stated), the result was inactive.
As for `NS(=O)(=O)c1cc(C(=O)O)c(NCc2ccco2)cc1Cl`, the outcome was inactive.
With `CCCCOCCOCCOCCO`, the result was inactive.
On to `O=C(OCc1ccccc1)c1ccccc1O`, for which the result was inactive.
For the compound `CCCCOC(=O)C(C)OC(=O)CCC` (configuration not stated), the outcome was inactive.
With `CCOC(=O)C=Cc1ccccc1`, the result was inactive.
Regarding `C=C1CC/C=C(\C)CC[C@@H]2[C@@H]1CC2(C)C`, the outcome was inactive.
Take `CCCCCCOC(C)=O`: the outcome was inactive.
For the compound `CNC(=C[N+](=O)[O-])NCCSCc1ccc(CN(C)C)o1`, the outcome was inactive.
Turning to `c1coc(CNc2ncnc3nc[nH]c23)c1`, the result was inactive.

The nature of another test: CCTE_Harrill_HTTr_Apoptosis_MCF7: CCTE's 6-hour Apoptosis Assessment for the High-Throughput Transcriptomics (HTTr) Platform, in MCF-7 cells cultured in DMEM + 10% fetal bovine serum, Harrill Lab (AID 2284011). The method in brief: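 Cells are dosed with test chemicals at eight concentrations and imaged 6 hours later for caspase-3/7 activity using a green fluorogenic detection reagent. Activity is fitted in both directions against DMSO controls.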
For the compound `Cc1ccncc1`, the outcome was inactive.
The same measure, in the same setting: then `C1COCO1`, with “inactive”.
In the case of `O=C1OCc2ccccc21`, the outcome was inactive.
On the same count and under the same terms, under `CCCO` stands “inactive”; under `C=C(C)C(N)=O`, “inactive”.
The same measure, in the same setting: then `CCCCCC(=O)O[C@]1(C(C)=O)CC[C@H]2[C@@H]3CCC4=CC(=O)CC[C@]4(C)[C@H]3CC[C@@]21C`, with “inactive”; and `CC(O)CN` (configuration not stated), with “inactive”; and `O=C1CCCCCCCCCCCC(=O)OCCO1`, with “inactive”.
Still for that read-out and setting: then `COC(=O)C(C)Oc1ccc(Oc2ncc(C(F)(F)F)cc2Cl)cc1` (configuration not stated), with “inactive”.
With `CC1=CCC(=C(C)C)CC1`, the result was inactive.
Turning to `COC(=O)c1ccc(C(=O)OC)cc1`, the result was inactive.
As to `Cc1cccc(C)c1`, the result was inactive.
For the compound `CN(C)CCC=C1c2ccccc2CCc2ccccc21`, the outcome was inactive.
Take `CCOC(=O)COC(=O)c1ccccc1C(=O)OCC`: the result was inactive.
Take `NC(=O)c1cnccn1`: the result was inactive.
Regarding `CC(C)Cc1ccc(C(C)C(=O)O)cc1` (configuration not stated), the outcome was inactive.
Turning to `Cc1cc(O)c2c(c1)C(=O)c1cc(O)cc(O)c1C2=O`, the result was inactive.
With `CC(=O)CCc1ccc(O)cc1`, the result was inactive.
Still for that read-out and setting: under `CCCCCCCCCO` stands “inactive”; under `CC(=O)CCC(=O)O`, “inactive”.
In the case of `CCCCCC1CCC(=O)O1` (configuration not stated), the result was inactive.
The same measure, in the same setting: then `OCC=Cc1ccccc1`, with “inactive”; and `CCCCCCCCCCCCCC(=O)OCC`, with “inactive”.
`C=CC(C)CCCC(C)(C)O` (configuration not stated): the result was inactive.
For `NS(=O)(=O)c1cc(C(=O)O)c(NCc2ccco2)cc1Cl`, the result was inactive.
In the case of `CCCCOCCOCCOCCO`, the result was inactive.
Still for that read-out and setting: then `O=C(OCc1ccccc1)c1ccccc1O`, with “inactive”; and `CCCCOC(=O)C(C)OC(=O)CCC` (configuration not stated), with “inactive”.
On to `CCOC(=O)C=Cc1ccccc1`, for which the result was inactive.
On to `C=C1CC/C=C(\C)CC[C@@H]2[C@@H]1CC2(C)C`, for which the result was inactive.
`CCCCCCOC(C)=O`: the outcome was inactive.
On the same count and under the same terms, under `c1coc(CNc2ncnc3nc[nH]c23)c1` stands “inactive”.

A short description of the next test: CCTE_Harrill_HTTr_CellCount_MCF7: CCTE's Cell Proliferation Assessment for the High-Throughput Transcriptomics (HTTr) Platform, Harrill Lab (AID 2284012; active = hit-call score of the fitted dose curve at least 0.9, where 1 is the maximum;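 note: cells exposed to compound for six hours; intended direction is loss of nuclei count meaning fewer cells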). The gist of the method:
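MCF7 cells exposed 6 hours to an eight-point dilution series; Hoechst-stained nuclei counted by high-content imaging. Bidirectional curve fitting against DMSO baseline.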
For the compound `C1COCO1`, the call was inactive.
As to `O=C1CCCCCCCCCCCC(=O)OCCO1`, the outcome was inactive.
Take `COC(=O)C(C)Oc1ccc(Oc2ncc(C(F)(F)F)cc2Cl)cc1` (configuration not stated): the call was inactive.
Take `Cc1cccc(C)c1`: the compound was called inactive.
Turning to `Cc1cc(O)c2c(c1)C(=O)c1cc(O)cc(O)c1C2=O`, the outcome was inactive.
The same measure, in the same setting: then `CCCCCCCCCCCCCC(=O)OCC`, with “inactive”; and `CCCCOC(=O)C(C)OC(=O)CCC` (configuration not stated), with “inactive”.
